# Assay results taken from the supplement of paper PMC6555819.
# Experiments:
# Assay in all cases: PBM binding z-score (relative to random genomic background probes); higher = stronger binding; sequences stand for … in GC…GCGATTGACAGCGTAGAATGAAGG
# [1] = test system: PPARg:RXRa DBDmut IVT, anti-RXR (DBD mutation: RXRa K156A/R161A, NR concentration 270 nM, RXRa partner concentration 90 nM)
# Method in brief: (§1)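 Regression normalization was applied to scanned fluorescence from custom Agilent 4×180K protein-binding microarrays. Before scanning, arrays were incubated 1 h with ligand-free nuclear receptor dimers, and binding was detected with antibodies against each partner (one per run). Binding z-scores use the random background probes as reference.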
# [2] = test system: PPARg:RXRa IVT, anti-PPARg (NR concentration 270 nM, RXRa partner concentration 90 nM)
# Method in brief: as §1
# [3] = test system: PPARg DBDmut:RXRa IVT, anti-PPARg (DBD mutation: PPARg1 K132A/R137A, NR concentration 270 nM, RXRa partner concentration 90 nM)
# Method in brief: as §1
# [4] = test system: PPARg DBDmut IVT, anti-PPARg (DBD mutation: PPARg1 K132A/R137A, NR concentration 270 nM)
# Method in brief: as §1
# [5] = test system: PPARg homodimer (NR concentration 180 nM)
# Method in brief: as §1
# [6] = test system: PXR:RXRa (NR concentration 270 nM, RXRa partner concentration 90 nM)
# Method in brief: as §1
# [7] = test system: PXR homodimer (NR concentration 270 nM)
# Method in brief: as §1
# [8] = test system: RARa:RXR (NR concentration 270 nM, RXRa partner concentration 90 nM)
# Method in brief: as §1
# [9] = test system: RARa homodimer (NR concentration 270 nM)
# Method in brief: as §1
# [10] = test system: RARb:RXRa (NR concentration 270 nM, RXRa partner concentration 90 nM)
# Method in brief: as §1
# [11] = test system: RARb homodimer (NR concentration 270 nM)
# Method in brief: as §1
# [12] = test system: RARg:RXRa (NR concentration 270 nM, RXRa partner concentration 90 nM)
# Method in brief: as §1
# [13] = test system: RARg homodimer (NR concentration 270 nM)
# Method in brief: as §1
# [14] = test system: RXRa DBDmut IVT, anti-RXR (DBD mutation: RXRa K156A/R161A, NR concentration 90 nM)
# Method in brief: as §1
# [15] = test system: RXRa homodimer (NR concentration 180 nM)
# Method in brief: as §1
# [16] = test system: THRa:RXRa (NR concentration 90 nM, RXRa partner concentration 90 nM)
# Method in brief: as §1
# [17] = test system: THRa homodimer (NR concentration 90 nM)
# Method in brief: as §1
# [18] = test system: VDR homodimer (NR concentration 270 nM)
# Method in brief: as §1
Sequence,PBM binding z-score [1],PBM binding z-score [2],PBM binding z-score [3],PBM binding z-score [4],PBM binding z-score [5],PBM binding z-score [6],PBM binding z-score [7],PBM binding z-score [8],PBM binding z-score [9],PBM binding z-score [10],PBM binding z-score [11],PBM binding z-score [12],PBM binding z-score [13],PBM binding z-score [14],PBM binding z-score [15],PBM binding z-score [16],PBM binding z-score [17],PBM binding z-score [18]
CCTACTGAGCCAAGGTCATTGATCAGTCAAAGCA,0.598,0.834,-0.559,-0.729,2.66,3.69,2.46,3.64,1.47,3.15,3.43,3.7,3.17,2.2,3.23,3.52,2.49,3.65
CCGACTGGGCCAAGGTTACCATAACGCACAGCCA,1.61,1.71,0.193,-0.788,0.313,0.153,-0.166,0.508,-0.101,0.98,0.94,0.614,0.453,-0.285,0.719,1.07,0.784,-0.176
ACTAGCAGGCCAAGGGTCACTCCAGATTAGTCCG,1.08,3.57,-0.0917,-0.469,1.44,2.68,0.019,3.79,0.278,3.42,3.65,3.77,3.48,0.274,3.74,2.55,0.269,1
AGTCAAAGTTCATCTAGGAAACGTAAGATATGCT,0.0279,2.61,1.09,0.7,2.32,4.53,3.68,3.18,1.09,5.02,3.89,5.45,6.42,4.79,4.58,1.98,-0.21,4.34
TGTCAAAGTTAAAAGGTAACGTAAGTATCCACAC,-0.253,2.08,1.24,0.84,0.261,0.715,0.361,1.23,0.69,1.33,0.641,1.31,1.09,-0.392,1.22,1.72,-0.237,-0.239
GCAGACTGGTGAAACGCAGGTAACTCAGGGTGGC,-0.965,-0.728,-0.431,-1.07,-1.3,-0.855,-0.855,-0.718,-1.39,-0.689,-1.13,-0.789,-0.946,-1.05,-0.735,0.213,-0.648,-1.15
TCTGCTAGGTCAGTTGGTCAGCTTACGAGCTGCC,2.73,3.32,0.732,-0.0451,-0.25,0.13,-0.847,0.661,-0.758,3.36,2.7,2.62,3.97,0.621,0.757,1.26,0.376,-0.597
